In PubChem BioAssay:
For part of these data: Entries with a potency or affinity are not part of this list.

assay: blockers of polyQ-driven CASP3 activation – cell-based (AID 1583); settings: polyglutamine-induced caspase-3 activation, cell assay; stronger effect = higher value;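 tested at 10 µM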

SMILES	inhibition
O=C1CC[C@@]2(O)[C@H]3Cc4ccc(O)c5c4C2(CCN3CC2CC2)[C@H]1O5	-9.29%
C=C[C@H]1CN2CC[C@H]1C[C@@H]2[C@@H](OC(=O)OCC)c1ccnc2ccc(OC)cc12	11.7%
NC1C[C@H]1c1ccccc1 (some centres undefined)	-1.78%
C[C@@H]1O[C@@H](O[C@H]2C[C@@H](O)[C@]3(CO)C4C(CC[C@]3(O)C2)[C@@]2(O)CC[C@H](C3=CC(=O)OC3)[C@@]2(C)C[C@H]4O)[C@H](O)[C@H](O)[C@H]1O (some centres undefined)	78.5%
CC1[C@H](C)OC(=O)CC(O)CC(O)CC(O)CCC(O)C(O)C[C@]2(O)CC(O)C(C(=O)O)C(CC(OC3O[C@H](C)[C@@H](O)[C@H](N)[C@@H]3O)/C=C/C=C/C=C/C=C/CC/C=C/C=C/[C@H](C)[C@H]1O)O2 (some centres undefined)	3.51%
C[N+](C)(C)CC(=O)[O-]	4.44%
C#CC1(O)CCC2C3CCC4=CC(=O)CCC4(C)C3CCC21C (centres undefined)	4.95%
CCC(=O)O[C@H]1CCC2C3CCC4=CC(=O)CC[C@]4(C)C3CC[C@@]21C (some centres undefined)	28.2%
CCN1C[C@@]2(COC)C3[C@@H](OC)[C@H]4[C@@H]1[C@]3(C(OC)C[C@H]2O)C1C[C@@]2(O)[C@H](OC(=O)c3ccccc3)C1[C@]4(OC(C)=O)[C@@H](O)[C@@H]2OC (some centres undefined)	-1.76%
C=CCN1CC[C@]23c4c5ccc(O)c4OC2C(=O)CC[C@@]3(O)[C@H]1C5 (some centres undefined)	-6.59%
N#CC(O[C@@H]1O[C@H](CO[C@@H]2O[C@H](CO)[C@@H](O)[C@H](O)[C@H]2O)[C@@H](O)[C@H](O)[C@H]1O)c1ccccc1 (some centres undefined)	3.65%
Oc1ccc2c3c1OC1[C@@H](O)CC[C@@]4(O)[C@@H](C2)N(CC2CCC2)CC[C@]314 (some centres undefined)	-4.48%
C=C[C@H]1CN2CC[C@H]1C[C@@H]2[C@H](O)c1ccnc2ccccc12	15.4%

assay: yeast 75Q aggregation reduction – 75Q-TubU reporter (AID 1593); settings: Yeast 75Q polyglutamine aggregation reporter

SMILES	score
O=C1CC[C@@]2(O)[C@H]3Cc4ccc(O)c5c4C2(CCN3CC2CC2)[C@H]1O5	1.49
C=C[C@H]1CN2CC[C@H]1C[C@@H]2[C@@H](OC(=O)OCC)c1ccnc2ccc(OC)cc12	1.24
NC1C[C@H]1c1ccccc1 (some centres undefined)	0.95
C[C@@H]1O[C@@H](O[C@H]2C[C@@H](O)[C@]3(CO)C4C(CC[C@]3(O)C2)[C@@]2(O)CC[C@H](C3=CC(=O)OC3)[C@@]2(C)C[C@H]4O)[C@H](O)[C@H](O)[C@H]1O (some centres undefined)	1.02
CC1[C@H](C)OC(=O)CC(O)CC(O)CC(O)CCC(O)C(O)C[C@]2(O)CC(O)C(C(=O)O)C(CC(OC3O[C@H](C)[C@@H](O)[C@H](N)[C@@H]3O)/C=C/C=C/C=C/C=C/CC/C=C/C=C/[C@H](C)[C@H]1O)O2 (some centres undefined)	-0.11
C[N+](C)(C)CC(=O)[O-]	1.09
C#CC1(O)CCC2C3CCC4=CC(=O)CCC4(C)C3CCC21C (centres undefined)	0.22
CCC(=O)O[C@H]1CCC2C3CCC4=CC(=O)CC[C@]4(C)C3CC[C@@]21C (some centres undefined)	0.18
CCN1C[C@@]2(COC)C3[C@@H](OC)[C@H]4[C@@H]1[C@]3(C(OC)C[C@H]2O)C1C[C@@]2(O)[C@H](OC(=O)c3ccccc3)C1[C@]4(OC(C)=O)[C@@H](O)[C@@H]2OC (some centres undefined)	0.9
C=CCN1CC[C@]23c4c5ccc(O)c4OC2C(=O)CC[C@@]3(O)[C@H]1C5 (some centres undefined)	1.27
N#CC(O[C@@H]1O[C@H](CO[C@@H]2O[C@H](CO)[C@@H](O)[C@H](O)[C@H]2O)[C@@H](O)[C@H](O)[C@H]1O)c1ccccc1 (some centres undefined)	1.42
Oc1ccc2c3c1OC1[C@@H](O)CC[C@@]4(O)[C@@H](C2)N(CC2CCC2)CC[C@]314 (some centres undefined)	1.45
C=C[C@H]1CN2CC[C@H]1C[C@@H]2[C@H](O)c1ccnc2ccccc12	1.55

assay: restoration of touch response, mutant HTT neurons – whole organism, C. elegans mechanosensory neurons, N-terminal huntingtin (AID 1599); settings: C. elegans polyQ-huntingtin mechanosensory neurons, stronger effect = higher value

SMILES	rescue above control
O=C1CC[C@@]2(O)[C@H]3Cc4ccc(O)c5c4C2(CCN3CC2CC2)[C@H]1O5	-6.2
C=C[C@H]1CN2CC[C@H]1C[C@@H]2[C@@H](OC(=O)OCC)c1ccnc2ccc(OC)cc12	17
NC1C[C@H]1c1ccccc1 (some centres undefined)	2.94
C[C@@H]1O[C@@H](O[C@H]2C[C@@H](O)[C@]3(CO)C4C(CC[C@]3(O)C2)[C@@]2(O)CC[C@H](C3=CC(=O)OC3)[C@@]2(C)C[C@H]4O)[C@H](O)[C@H](O)[C@H]1O (some centres undefined)	3.58
CC1[C@H](C)OC(=O)CC(O)CC(O)CC(O)CCC(O)C(O)C[C@]2(O)CC(O)C(C(=O)O)C(CC(OC3O[C@H](C)[C@@H](O)[C@H](N)[C@@H]3O)/C=C/C=C/C=C/C=C/CC/C=C/C=C/[C@H](C)[C@H]1O)O2 (some centres undefined)	3.77
C[N+](C)(C)CC(=O)[O-]	5.21
C#CC1(O)CCC2C3CCC4=CC(=O)CCC4(C)C3CCC21C (centres undefined)	3.19
CCC(=O)O[C@H]1CCC2C3CCC4=CC(=O)CC[C@]4(C)C3CC[C@@]21C (some centres undefined)	-2.54
CCN1C[C@@]2(COC)C3[C@@H](OC)[C@H]4[C@@H]1[C@]3(C(OC)C[C@H]2O)C1C[C@@]2(O)[C@H](OC(=O)c3ccccc3)C1[C@]4(OC(C)=O)[C@@H](O)[C@@H]2OC (some centres undefined)	-1.73
C=CCN1CC[C@]23c4c5ccc(O)c4OC2C(=O)CC[C@@]3(O)[C@H]1C5 (some centres undefined)	-8.32
N#CC(O[C@@H]1O[C@H](CO[C@@H]2O[C@H](CO)[C@@H](O)[C@H](O)[C@H]2O)[C@@H](O)[C@H](O)[C@H]1O)c1ccccc1 (some centres undefined)	-2.1
Oc1ccc2c3c1OC1[C@@H](O)CC[C@@]4(O)[C@@H](C2)N(CC2CCC2)CC[C@]314 (some centres undefined)	-8.65
C=C[C@H]1CN2CC[C@H]1C[C@@H]2[C@H](O)c1ccnc2ccccc12	3.43
